# Reference: PubChem BioAssay AID734 (The Scripps Research Institute Molecular Screening Center, 2007)
# Out of some 5,100 compounds screened, fewer than 10 were called active. A selection follows. Values without a mark were called inactive.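 How the source made its calls: active means inhibition above the mean inhibition over all tested compounds plus 3 SD (cut at about 75% in these data); inactive means the rest.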
# Molecular target: Collagenase 3 (Homo sapiens) (UniProt P45452)
# Assay: MMP13 inhibitors among fluorescent compounds, confirmation, biochemical, possible fluorescent artifacts, delta fluorescence (AID 734);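 further: 0% = DMSO only wells and 100% = 8 µM reference MMP13 inhibitor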
# Conditions: MMP13 fTHP FRET cleavage, delta fluorescence 4 h; active compounds read high;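 each compound tested at 4 µM nominal in triplicate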
row,Structure (SMILES),inhibition
1,CCOC(=O)c1oc2cccc(OCC(O)CNC(C)C)c2c1C (configuration not stated),-6.29%
2,COc1ccc(C(=O)/C=C/Nc2cccc(C)n2)cc1OC,5.27%
3,N#Cc1cc2c(nc1SCC(=O)Nc1nccs1)CCCCC2,-11%
4,Fc1cccc2sc(Nc3nnc(-c4ccco4)o3)nc12,0.58%
5,O=c1[nH]c2cc3c(cc2cc1C(c1nnnn1C1CCCC1)N1CCSCC1)OCCO3 (configuration not stated),1.34%
6,COc1cc2c(cc1OC)-c1cc(N3CCCCCC3)nc(=O)n1CC2,6.6%
7,O=C(Nc1nc(-c2cc3ccccc3oc2=O)cs1)c1ccco1,3.89%
8,CCOC(=O)c1cc(-c2cccs2)nc2onc(C)c12,-44.4%
9,c1nc2sc3c(c2c2nnnn12)CCCC3,2.51%
10,O=c1[nH]c(=O)n(Cc2ccccc2)c2nc(-c3ccco3)cc(C(F)(F)F)c12,-103%
11,CN(C)c1ccc(-c2nn3c(C4CCCCC4)nnc3s2)cc1,4.05%
12,CCOC(=O)N1CCC(N2C(=O)c3ccccc3C2Nc2cc(C(=O)OC)cc(C(=O)OC)c2)CC1 (configuration not stated),3.52%
13,CCS(=O)(=O)Nc1cc(-c2nc3cccnc3s2)ccc1C,-0.51%
14,CCn1c(=O)c2cc(C(=O)N3CCOCC3)sc2c2ccccc21,-2.27%
15,COCCCNC(=O)CSC1=Nc2ccccc2C2=NC(CC(=O)NCc3ccccc3)C(=O)N12 (configuration not stated),0.89%
16,Cc1ccc2nc(N3CCN(Cc4nnnn4Cc4ccccc4)CC3)c(C#N)cc2c1,1.5%
17,COc1nc(-c2ccc(C)cc2)ccc1-c1noc(-c2ccco2)n1,-3.29%
18,CCOC(=O)N1CCC(N2C(=O)c3ccccc3C2Nc2ccc3c(C)cc(=O)oc3c2)CC1 (configuration not stated),-77%
19,CC(C)CCSc1nc2c(c(=O)[nH]c(=O)n2C)n1CCc1ccccc1,5.17%
20,Cc1oc2c(CN3CCOCC3)c(O)ccc2c(=O)c1-c1ccc(Br)cc1,6.41%
21,Cc1onc(-c2ccccc2Cl)c1C(=O)Nc1nnc(-c2ccc(F)cc2)s1,6.05%
22,Cc1nn(-c2ccccc2)c2sc(C(=O)OC3CCOC3=O)cc12 (configuration not stated),-15.6%
23,Cc1cccn2c(=O)c3cc(C(=O)N4CCN(C(=O)c5ccco5)CC4)n(C)c3nc12,0.62%
24,Cc1ccc2c(c1)-c1cc(C)nn1C(c1ccc3c(c1)OCO3)N2 (configuration not stated),6.53%
25,Cn1c(=O)c2c(nc(SCCN3CCOCC3)n2Cc2ccccc2Cl)n(C)c1=O,4.43%
26,CCCC(=O)N1CCN(c2nc(CC(C)C)c3c(c2C#N)CCC3)CC1,0.13%
27,CC(C)(C)c1cc(=O)n2c(C#N)c(C#N)nc2[nH]1,4.14%
